Laboratory results as given in PubChem BioAssay AID2314 (National Center for Advancing Translational Sciences (NCATS), 2010).
“And” between values parts separate entries of the source, which are not always exact repeats. Equal values may be shown once. In all, about 300,000 compounds went through this assay and about 37,000 (12%) were called active. This is one part of a sample in which actives are shown more often than they occur. No stated cut-off is given here; in the data, active means max response mostly above about 13% (no sharp cut-off); inactive means mostly below about 14%.

Experiment: Cycloheximide Counterscreen for Small Molecule Inhibitors of Shiga Toxin; further: read at 38.3 µM for the half of the compounds with a filed dose; 0% is about no effect
Conditions: cell reporter, cycloheximide protein synthesis inhibition counterscreen; hits give high values
With Cc1ccc(C(=O)c2c(NC(=O)c3ccncc3)sc3c2CCCC3)cc1 the max response was -4.15% (inactive).
In the case of Cc1nc2cc(NC(=O)NC3CC3)ccc2n1C, the max response is reported as 20.8% (active).
For O=C(O)c1ccccc1C(=O)NC1=NN(c2ccccc2)CC1, the max response was -1.86% (inactive).
With CCCCCC(=O)Nc1ccc(-c2cn3cccnc3n2)cc1 the max response was 25.3% (active).
In the case of CNC(=S)N/N=C/c1ccc(N2CCOCC2)s1, the max response is reported as 13.7% (inactive).
In the case of O=C(O)CCC(=O)Nc1ccc(OCC2CCCO2)cc1 (stereo not drawn), the max response is reported as -3.29% (inactive).
For COCC1CCCN(Cc2nc(-c3ccc4c(c3)OCO4)no2)C1 (stereo not drawn), the max response was 42.1% (active).
With CCN1CCN(c2ccc(S(=O)(=O)N3CCCCC3)cc2NC(=O)Cc2c(Cl)cccc2Cl)CC1 the max response was 44.2% (active).
In the case of CCCSc1nc2sc3c(c2c(=O)n1-c1ccc(OC)cc1)CCN(C)C3, the max response is reported as 0.929% (inactive).
For CN(c1ccccc1)S(=O)(=O)c1cc(C(=O)OCC(=O)N2CCN(C(=O)c3ccco3)CC2)ccc1Cl, the max response was -1.38% (inactive).
For Cc1cc(C)cc(NC(=O)NCc2ccccn2)c1, the max response was -2.88% (inactive).
In the case of CC(=O)c1sc(NC(=O)c2ccc(C)cc2)nc1C, the max response is reported as 54.3% (active).
With Cc1ccccc1CC1(CO)CCCN(C(=O)c2cc(-c3ccccc3)no2)C1 (stereo not drawn) the max response was 13.4% (inactive).
For CCOc1ccc(CN(C)C(=O)c2ccc(=O)[nH]c2)cc1, the max response was -4.67% (inactive).
In the case of COc1ccc(-c2nn(CCC#N)cc2C(=O)Nc2ccc(C(C)=O)cc2)cc1, the max response is reported as 18.3% (active).
For COc1cc(C(=O)OCc2ccc([N+](=O)[O-])cc2)cc(OC)c1OC, the max response was -1.24% (inactive).
With Cc1c(OC(C)C(=O)NCC2CCC(C(=O)O)CC2)ccc2c1oc(=O)c1ccccc12 (stereo not drawn) the max response was -1.17% (inactive).
In the case of COC(=O)c1ccccc1NC(=O)CSc1nc2c(c(=O)[nH]1)CCC2, the max response is reported as -0.834% (inactive).
In the case of CCN(C(=O)COc1cccnc1[N+](=O)[O-])C1CCS(=O)(=O)C1 (stereo not drawn), the max response is reported as -3% (inactive).
In the case of CCn1ccnc1CNC(=O)CC1C(=O)NCCN1CCCc1ccccc1 (stereo not drawn), the max response is reported as -2.05% (inactive).
With N#Cc1c(-c2ccccc2)c(-c2ccccc2)n[nH]c1=O the max response was 0.547% (inactive).
In the case of O=C(CCS(=O)(=O)c1ccc2c(c1)NC(=O)CS2)NCc1ccccc1Cl, the max response is reported as -3.16% (inactive).
For O=C(CSc1nnc(-c2cnccn2)n1Cc1ccco1)c1ccc(Cl)c(Cl)c1, the max response was 0.777% (inactive).
With O=C(Nc1ccc(Cl)cn1)Nc1cccs1 the max response was 47.7% (active).
For COc1ccc(NC(=O)CC(NC(C)c2ccccc2)C(=O)O)cc1 (stereo not drawn), the max response was -3.91% (inactive).
In the case of CCN(CC)S(=O)(=O)c1ccc2nc(COC(=O)c3n[nH]c4ccccc34)[nH]c2c1, the max response is reported as -0.99% (inactive).
With C=CCC(NCc1ccco1)c1ccc(OC)cc1 (stereo not drawn) the max response was 1.37% (inactive).
For CCc1nn(CCCC(=O)Nc2ccc(C)cc2C)c(=O)c2cc3occc3n12, the max response was 0.647% (inactive).
In the case of COc1ccc(/C=C(\NC(=O)c2ccc(OCC(C)C)cc2)C(=O)OCc2ccco2)cc1, the max response is reported as -1.98% (inactive).
For Cc1cccc(NC(=S)N2CCC(c3nc4ccccc4s3)CC2)c1, the max response was -8.19% (inactive).
For Cc1cccc(N2CCN(C(=O)COCc3cc(-c4ccc5c(c4)OCO5)on3)CC2)c1C, the max response was 13.7% (inactive).
With COc1ccc(/C=C2/C(=O)N(c3ccccc3)N=C2C)c(OC)c1 the max response was -1.9% (inactive).
For CCc1ccc(S(=O)(=O)N/N=C\c2ccc([N+](=O)[O-])o2)cc1, the max response was 5.73% (inactive).
For COc1ccc(Nc2ncc(F)c(N3CCOCC3)n2)cc1, the max response was 27.6% (active).
For CC1Sc2ccc(S(=O)(=O)CCC(=O)NCc3ccccc3Cl)cc2NC1=O (stereo not drawn), the max response was -2.98% (inactive).
For CS(=O)(=O)c1sc(C(=O)NC(=S)Nc2ccc(OC(F)(F)F)cc2)c2c1C=CCC2, the max response was 1.1% (inactive).
With COc1cccc(N(C(=O)C2COc3ccccc3O2)C(C(=O)NC2CCCCC2)c2ccc(O)cc2)c1 (stereo not drawn) the max response was 8.69% (inactive).
In the case of O=C(/C=C/c1ccc([N+](=O)[O-])cc1)NCCSCc1ccco1, the max response is reported as 9.78% (inactive).
In the case of COc1ccccc1C(=O)Nc1nc2nc(-c3ccccc3)cc(=O)n2[nH]1, the max response is reported as 9.7% (inactive).
In the case of COc1ccc2[nH]cc(CCN3C(=O)c4ccc(C(=O)O)cc4C3=O)c2c1, the max response is reported as 21.7% (active).
In the case of COc1cccc2c(N/N=C/c3ccco3)cc(C)nc12, the max response is reported as 18.9% (inactive).
For CSc1ccc(C#N)cc1NC(=O)c1cccc(Cl)c1, the max response was -1.93% (inactive).
With NS(=O)(=O)c1ccc(CCNC(=O)c2ccc(Cl)cc2[N+](=O)[O-])cc1 the max response was -2.71% (inactive).
In the case of O=C(NNC(=O)c1ccco1)Nc1ccccc1, the max response is reported as 12.6% (inactive).
For Nc1ccc(N=Nc2ccccc2Cl)c(N)n1, the max response was 25.9% (active).
For O=C(Nc1ccc(S(=O)(=O)Nc2ccccn2)cc1)c1ccccc1, the max response was -3.7% (inactive).
For N#Cc1c(-c2ccc(F)cc2)cc(C2CC2)nc1SCC(=O)c1cccs1, the max response was -0.655% (inactive).
For CC(=O)Nc1ccc(NC(=O)CN2CCCC(C)C2)c(Cl)c1 (stereo not drawn), the max response was 22.7% (active).
For Cc1cc(O)cc(O)c1C(=O)Cc1cnn(-c2ccccc2)c1, the max response was 14% (inactive).
With Cc1ccc(/C=N/NC(=O)CNC(=O)COc2ccccc2)o1 the max response was -7.97% (inactive).
With O=C(NNC(=O)C1CCCC1)c1ccc(F)cc1 the max response was -5.73% (inactive).
For CC(=O)N(Cc1cc(=O)[nH]c2ccccc12)c1ccc(C)cc1C, the max response was -0.991% (inactive).
In the case of COc1ccc(-c2c(C#Cc3ccccc3)c3ccccc3n2C)cc1, the max response is reported as 40% (active).
For O=C1CCN(CCCc2ccccc2)CCN1CCO, the max response was -4.59% (inactive).
In the case of CCOC(=O)c1ccc(NNC(C)=O)c([N+](=O)[O-])c1, the max response is reported as 16.3% (inactive).
For C/C(=N\NS(=O)(=O)c1cccc([N+](=O)[O-])c1)c1cc2ccccc2o1, the max response was 1.29% (inactive).
For CCCN(CCC)c1nc2c(C)cccn2c(=O)c1/C=C1/SC(=S)N(Cc2ccco2)C1=O, the max response was 3.29% (inactive).
With CCCCOCCCNC(=O)c1ccccc1OCC the max response was -1.45% (inactive).
In the case of CCN1C(=NCC(C)C)N[C@@H](CCc2ccccc2)[C@H](C(=O)NCC(C)C)[C@H]1C, the max response is reported as 0.929% (inactive) and -2.38% (inactive).
With COc1ccc(CCNC(=O)CSCc2ccc(Br)cc2)cc1OC the max response was 1.16% (inactive).
In the case of C/C(=N/NS(=O)(=O)c1ccccc1)c1ccc(NC(=O)C(F)(F)F)cc1, the max response is reported as 1.13% (inactive).
For Cc1cc(OCC(=O)NCC(O)c2ccccc2)c2c(C)c(C)c(=O)oc2c1 (stereo not drawn), the max response was 8.74% (inactive).
In the case of Cn1c(=O)c2c(nc(OCc3cccnc3)n2Cc2ccccc2)n(C)c1=O, the max response is reported as 14.9% (active).
With Cc1ccnc(NS(=O)(=O)c2ccc(NC(=O)c3oc4ccc(F)cc4c3C)cc2)n1 the max response was -2.51% (inactive).
In the case of COc1ccc(N2CCN(C(=O)CSc3ncnc4c3cnn4-c3ccc(OC)cc3)CC2)cc1, the max response is reported as -1.01% (inactive).
With O=C(O)/C=C/c1ccc2c(c1)OCCO2 the max response was 5.58% (inactive).
For N/C(=N\OC(=O)Nc1ccccc1)c1ccno1, the max response was 24.5% (active).
In the case of CCCn1c(C2CCCN2c2nc(-c3ccc(OC)cc3)cs2)nc2ccccc21 (stereo not drawn), the max response is reported as 3.07% (inactive).
With O=C(Nc1ccnn1C1CCN(Cc2cccc(OCCO)c2)CC1)C1CCCC1 the max response was -3.51% (inactive).
In the case of O=C(Nc1cccc(NC(=O)c2ccc(Br)cc2)c1)c1ccccc1, the max response is reported as 2.45% (inactive).
With Cc1csc2ncc(C(=O)N(Cc3ccccc3)c3ccccn3)c(=O)n12 the max response was -6.72% (inactive).
In the case of O=C(Nc1cccc(Br)c1)c1ccc2snnc2c1, the max response is reported as 26.9% (active).
With CCOC(=O)c1sc(NC(=O)CSc2nc3c(c(=O)n2-c2ccccc2)SCC3)c(C(=O)OCC)c1C the max response was -2.16% (inactive).
In the case of CS(=O)(=O)N(CC(=O)N1CCOCC1)c1cccc(Cl)c1Cl, the max response is reported as 4.45% (inactive).
With CCc1nc(Nc2ccc3nccnc3c2)c2oc3ccccc3c2n1 the max response was 12.4% (active).
With Cc1ccnc(N2CCN(C(=O)CSc3nc4ccccc4nc3N3CCCCC3)CC2)c1 the max response was -5.65% (inactive).
In the case of CCc1nnc(NC(=O)c2nc3nccc(C)n3n2)s1, the max response is reported as -2.71% (inactive).
In the case of Cc1c(Cl)cccc1NC(=S)NCC(O)c1ccccc1 (stereo not drawn), the max response is reported as 7.6% (inactive).
In the case of COc1cc([C@H](Cc2ccccc2)NC(C)=O)oc(=O)c1, the max response is reported as -1.33% (inactive).
For CN(Cc1ccccc1)C(=O)c1ccc(NC2=NC3CS(=O)(=O)CC3S2)cc1 (stereo not drawn), the max response was 0.883% (inactive).
In the case of CC1CCN(C2=NC(=O)/C(=C/c3ccc(O)cc3)S2)CC1, the max response is reported as 31.9% (active).
For CCn1c(SCC(=O)NC2CCCC2)nnc1-c1ccoc1C, the max response was -1.45% (inactive).
With COc1ccc(N2CCC(N3CCN(C)C(CCO)C3)CC2)cc1 (stereo not drawn) the max response was -1.24% (inactive).
In the case of O=C(COC(=O)c1ccc(Cl)nc1)NCc1cccs1, the max response is reported as -2.61% (inactive).
For COc1ccc2c(C)cc3nnnn3c2c1, the max response was -1.91% (inactive).
In the case of COc1ccc(N(Cc2ccc(N(C)C)cc2)C(=O)c2ccc(S(C)(=O)=O)cc2)cc1, the max response is reported as -1.82% (inactive).
For N#C/C(=C/c1ccc(-c2ccccc2[N+](=O)[O-])o1)C(=O)NCCN1CCCCC1, the max response was 2.31% (inactive).
With N#Cc1cccc(CSc2ncnc(N)n2)c1 the max response was 5.59% (inactive).
In the case of O=C(Nc1cccc(NC(=O)c2ccco2)c1)c1cnccn1, the max response is reported as 6.96% (inactive).
With CC(C)C[C@H](NC(=O)C1CC(=O)N(c2ccc3c(c2)OCCO3)C1)C(=O)NC1CCCC1 (stereo partly drawn) the max response was 6.36% (inactive).
In the case of Cc1ccc(C(=O)OC(C)CN2CCOCC2)cc1 (stereo not drawn), the max response is reported as 16.8% (inactive).
In the case of CC(=O)Oc1cccc(N2C(=O)C3CC=C(Cl)CC3C2=O)c1 (stereo not drawn), the max response is reported as -3.93% (inactive).
For Cc1c(Cl)cccc1NC(=O)Nc1ccc(C(=O)N2CCCC2)cc1, the max response was -1.9% (inactive).
